Screening results: PubChem, Broad Institute
This excerpt belongs to a sample that is enriched for hits.
miR-122 inh: activators of miR-122 sensor in Huh7 cells; Huh7 psiCHECK-miR122 Renilla luciferase sensor, 48 h; activation, % at 12.5 µM; 0.14% of 340,000 active;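 active = mean activation of 30% or more, with every replicate also reaching 30%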;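 note: higher luciferase signal means stronger suppression of miR-122 activity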
Of the large screens only hits and unclear results are named; the others gave an inactive call.

COCC#Cc1ccc2c(c1)O[C@@H](CN(C)C(=O)COC)[C@H](C)CN([C@H](C)CO)S2(=O)=O	none
C[C@H]1CN([C@@H](C)CO)C(=O)c2cc(C#Cc3ccccc3)cnc2O[C@@H]1CN(C)Cc1ccccn1	none
CC(=O)N(C)C[C@H]1Oc2cc(/C=C/c3ccccc3)ccc2S(=O)(=O)N([C@@H](C)CO)C[C@H]1C	miR-122 inh 34
COc1cccc(S(=O)(=O)N(C)C[C@H]2Oc3ncc(C#CCC(C)C)cc3C(=O)N([C@@H](C)CO)C[C@@H]2C)c1	none
C[C@H]1CN([C@@H](C)CO)C(=O)c2cc(C#Cc3ccccc3F)cnc2O[C@@H]1CN(C)S(=O)(=O)c1ccccc1	none
C[C@H](CO)N1C[C@H](C)[C@@H](CN(C)Cc2cccnc2)Oc2cc(C#C[C@@H](C)O)ccc2S1(=O)=O	none
C[C@H](CO)N1C[C@H](C)[C@H](CN(C)Cc2ccc(F)cc2)Oc2ncc(-c3ccccc3)cc2C1=O	none
C[C@H](CO)N1C[C@H](C)[C@H](CN(C)Cc2ccc(C(=O)Nc3ccccc3N)cc2)Oc2ccc(NC(=O)C3CC3)cc2CC1=O	none
C[C@@H]1CN([C@H](C)CO)C(=O)c2cc(C#Cc3ccc(F)cc3)cnc2O[C@H]1CN(C)CC1CCOCC1	none
Cn1ncc2c(O/N=C(\N)c3ccc(C(F)(F)F)cc3)ncnc21	miR-122 inh 33
C[C@@H]1CN([C@H](C)CO)S(=O)(=O)c2ccc(/C=C/c3ccccc3)cc2O[C@@H]1CN(C)C(=O)c1ccccc1	none
CC(=O)N1[C@H](CN(C(=O)c2ccc(F)cc2)C(C)C)[C@H](c2ccccc2)[C@@H]1CO	miR-122 inh 67
CC(C)CC#Cc1ccc2c(c1)O[C@H](CN(C)C(=O)NC1CCCC1)[C@@H](C)CN([C@H](C)CO)S2(=O)=O	none
CC(C)NC(=O)N(C)C[C@H]1Oc2cc(C3=CCCCC3)ccc2S(=O)(=O)N([C@@H](C)CO)C[C@H]1C	none
CCCN(C)C[C@H]1Oc2cc(C#CC(C)C)ccc2S(=O)(=O)N([C@H](C)CO)C[C@H]1C	none
CO[C@@H]1CN(C)C(=O)c2cc(NS(=O)(=O)c3ccccc3)ccc2OC[C@@H](C)N(C)C[C@H]1C	none
C[C@H]1CN([C@@H](C)CO)C(=O)c2cc(-c3cncnc3)cnc2O[C@@H]1CN(C)Cc1ccccc1	none
COc1ccc(C(=O)Nc2ccc3c(c2)OC[C@@H](C)N(C)C[C@H](C)[C@@H](OC)CN(C)C3=O)cc1	none
C[C@@H]1CN([C@@H](C)CO)C(=O)c2cc(C#CC3CC3)cnc2O[C@@H]1CN(C)Cc1ccncc1	none
CCCC(=O)Nc1ccc2c(c1)C(=O)N(C)[C@@H]1CC[C@H](CC(=O)NCC(F)(F)F)O[C@H]1CO2	miR-122 inh 37
CO[C@@H]1CN(C)C(=O)c2ccc(NC(=O)c3ccc(Oc4ccccc4)cc3)cc2OC[C@H](C)NC[C@@H]1C	miR-122 inh 37
C[C@H](CO)N1C[C@H](C)[C@H](CN(C)Cc2ccncc2)Oc2ncc(C#CC3(O)CCCC3)cc2C1=O	none
C[C@H]1CN([C@@H](C)CO)S(=O)(=O)c2ccc(Br)cc2O[C@@H]1CN(C)C(=O)CC1CC1	none
C[C@H](CO)N1C[C@H](C)[C@H](CN(C)Cc2ccccn2)Oc2ncc(Br)cc2C1=O	none
Cc1ccccc1-c1ccc2c(c1)O[C@H](CN(C)C(=O)Nc1ccccc1)[C@@H](C)CN([C@@H](C)CO)S2(=O)=O	none
CCCN(C)C[C@H]1Oc2cc(-c3ccc(OC)cc3)ccc2S(=O)(=O)N([C@H](C)CO)C[C@H]1C	none
CCOc1ccc(NS(=O)(=O)c2ccc(NC(=S)NC(=O)C(C)C)cc2)cc1	none
Cc1ccccc1-c1cnc2c(c1)C(=O)N([C@H](C)CO)C[C@@H](C)[C@@H](CN(C)C(=O)c1ccccc1)O2	none
CN1/C(=C/C=C/c2n(C)c3cc([N+](=O)[O-])c([N+](=O)[O-])cc3[n+]2C)C(C)(C)c2ccccc21	miR-122 inh 38
N#CC1=C(N)Oc2c(ccc3cccnc23)C1c1ccccc1 (stereo not drawn)	miR-122 inh 64
C[C@H](CO)N1C[C@H](C)[C@H](CN(C)Cc2ccc(C(=O)Nc3ccccc3N)cc2)Oc2ccc(NS(=O)(=O)c3cccs3)cc2CC1=O	none
CCC(=O)N1C[C@@H](C)[C@H](OC)CN(C)C(=O)c2ccc(NC(=O)C3CCCCC3)cc2OC[C@@H]1C	none
C[C@H]1CN([C@@H](C)CO)C(=O)c2cc(C#CCc3ccccc3)cnc2O[C@@H]1CN(C)CC1CCOCC1	none
CN1C(=O)c2cc(NC(=O)c3cccs3)ccc2OC[C@H]2O[C@@H](CC(=O)N3CCCCC3)CC[C@H]21	miR-122 inh 37
C[C@@H]1CN([C@@H](C)CO)S(=O)(=O)c2ccc(-c3ccc(C(=O)N(C)C)cc3)cc2O[C@@H]1CN(C)C(=O)C1CCOCC1	none
CN1C(=O)c2cc(NS(=O)(=O)c3ccc(Cl)cc3)ccc2OC[C@@H]2O[C@H](CC(=O)N3CCc4ccccc4C3)CC[C@H]21	miR-122 inh 33.3
C[C@@H]1CN([C@@H](C)CO)C(=O)c2cc(-c3cccc(C(=O)N(C)C)c3)cnc2O[C@@H]1CN(C)C(=O)Cc1ccccn1	none
C[C@H]1CN([C@@H](C)CO)C(=O)c2cc(C#Cc3ccccc3F)cnc2O[C@H]1CN(C)C(=O)C1CCOCC1	none
